Results: PubChem BioAssay (EPA / NIEHS)
Records with an inconclusive call do not appear. Active and inactive are the calls of the source. How the source made its calls: active means hit-call score of the fitted dose curve at least 0.9, where 1 is the maximum; inconclusive means response in the unintended direction; inactive means score below 0.9.

Assays:
[1] = TOX21_p53_BLA_p2_viability: Viability Assessment in the Tox21 HCT-116 p53 Agonism Beta-lactamase Assay, Phase 2 (AID 2283591);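 further: compound exposure lasted 16 h at 37 °C; actives lower the ATP signal meaning cytotoxicity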
Outline: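 HCT116 p53-bla cells, 4000/well, dosed after 5 h plating (217-fold dilution of DMSO stocks) and incubated 16 h at 37C. Viability taken as cellular ATP by CellTiter-Glo luminescence after 30 min RT; signal loss marks cytotoxicity.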

[2] = TOX21_p53_BLA_p3_viability: Viability Assessment in the Tox21 HCT-116 p53 Agonism Beta-lactamase Assay, Phase 3 (AID 2283593);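 further: cells exposed to compound for 16 h before reading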
Outline: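 HCT116 cells, 4000/well, dosed 5 h after plating by pin transfer (217-fold dilution from DMSO stock) and incubated 16 h at 37C, 5% CO2. Viability read as ATP luminescence with CellTiter-Glo after 30 min at room temperature.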

[3] = target: Cellular tumor antigen p53 (Homo sapiens) (UniProt P04637); assay: TOX21_p53_BLA_p5_ratio: Tox21 HCT-116 p53 Agonism Beta-lactamase Assay, Ratio, Phase 5 (AID 2283599)
Outline: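 HCT-116 p53-bla cells (4000/well) plated 5 h, dosed with compound (217-fold DMSO dilution) for 16 h at 37 C; CCF4-AM substrate 2 h at room temperature. Activity is the 460/530 nm emission ratio (405 nm excitation), fitted in gain-of-signal direction versus DMSO.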

[4] = target: Cellular tumor antigen p53 (Homo sapiens) (UniProt P04637); assay: TOX21_p53_BLA_p4_ratio: Tox21 HCT-116 p53 Agonism Beta-lactamase Assay, Ratio, Phase 4 (AID 2283601)
Outline: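 HCT-116 p53 beta-lactamase reporter cells (4000/well) preincubated 5 h, then compound (217-fold dilution of DMSO stock) for 16 h at 37C. CCF4-AM substrate added 2 h at room temperature; 460/530 nm emission ratio fitted upward versus DMSO.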

Measured: outcome

Sequence of Cellular tumor antigen p53 (Homo sapiens) (P04637 whole entry, looked up): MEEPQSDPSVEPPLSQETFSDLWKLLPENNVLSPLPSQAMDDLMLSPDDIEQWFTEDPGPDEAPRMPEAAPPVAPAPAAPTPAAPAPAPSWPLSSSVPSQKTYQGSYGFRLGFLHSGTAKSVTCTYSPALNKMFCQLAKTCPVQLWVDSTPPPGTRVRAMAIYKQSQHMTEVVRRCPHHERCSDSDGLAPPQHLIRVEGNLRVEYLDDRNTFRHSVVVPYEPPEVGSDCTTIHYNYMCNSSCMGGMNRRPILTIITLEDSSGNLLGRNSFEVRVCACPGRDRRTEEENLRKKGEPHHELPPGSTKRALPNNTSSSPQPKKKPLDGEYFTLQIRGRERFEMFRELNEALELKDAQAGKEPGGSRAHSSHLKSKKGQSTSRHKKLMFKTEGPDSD

CC(C)C(Nc1ccc(C(F)(F)F)cc1Cl)C(=O)OC(C#N)c1cccc(Oc2ccccc2)c1 (centres undefined)
inactive: all assays above
